Test results published in PubChem BioAssay.
The source made the active and inactive calls. Rule as the data show it, unless noted: active = inhibition above about 33%; inactive = the rest.

Columns and labels:
[1] = StAR promoter reporter inhibitors, counter-screen for LRH-1 inverse agonist project, cell-based, luminescence, high throughput (AID 651611; in the data active = inhibition above about 28%); conditions: StAR promoter luciferase reporter counterscreen, at 3.6 µM, hits give high values
[2] = target: Nuclear receptor subfamily 5 group A member 2 (Homo sapiens) (UniProt O00482); assay: NR5A2 activity suppression in reporter cells – cell-based, luminescence, confirmation (AID 651613; in the data active = inhibition above about 42%;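 also: HEK293T cells co-transfected with LRH-1 and StAR promoter luciferase reporter; 0% = vehicle wells and 100% = parental cells lacking receptor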); conditions: cell-based LRH-1 luciferase reporter, inverse agonism; at 3.6 µM; hits give high values
[3] = target: Steroidogenic factor 1 (Homo sapiens) (UniProt Q13285); assay: inverse agonism at SF1 nuclear receptor – cell-based, luminescence, high throughput, counter-screen for LRH-1 inverse agonist project (AID 651614; in the data active = inhibition above about 44%;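 also: cells cotransfected with StAR promoter reporter and SF1 expression vector; 0% = vehicle on cells with receptor and 100% = vehicle on cells lacking receptor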); conditions: cell-based SF1 luciferase reporter, at 3.6 µM, hits give high values
[4] = compounds suppressing VP16-driven luciferase signal – cell-based, luminescence, high throughput, counter-screen for LRH-1 inverse agonist project (AID 651615); conditions: Gal4-VP16 luciferase reporter cells, at 3.6 µM, hits give high values

Chain of Nuclear receptor subfamily 5 group A member 2 (Homo sapiens) (O00482 whole entry, looked up): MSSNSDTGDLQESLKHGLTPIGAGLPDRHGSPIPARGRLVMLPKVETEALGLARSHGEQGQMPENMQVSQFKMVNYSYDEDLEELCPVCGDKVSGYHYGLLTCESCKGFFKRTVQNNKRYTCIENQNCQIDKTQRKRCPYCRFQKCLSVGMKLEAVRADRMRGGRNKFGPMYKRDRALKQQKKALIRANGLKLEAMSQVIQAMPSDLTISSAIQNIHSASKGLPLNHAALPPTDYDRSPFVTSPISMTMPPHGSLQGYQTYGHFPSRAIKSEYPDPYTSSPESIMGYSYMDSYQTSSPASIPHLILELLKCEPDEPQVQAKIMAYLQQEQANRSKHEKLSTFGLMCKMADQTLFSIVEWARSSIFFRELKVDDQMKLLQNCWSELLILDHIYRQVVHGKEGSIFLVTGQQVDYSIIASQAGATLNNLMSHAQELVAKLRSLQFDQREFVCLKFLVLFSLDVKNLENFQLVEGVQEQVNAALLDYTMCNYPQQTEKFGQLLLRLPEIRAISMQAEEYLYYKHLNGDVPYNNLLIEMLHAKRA
Chain of Steroidogenic factor 1 (Homo sapiens) (Q13285 whole entry, looked up, the tested form may be a part): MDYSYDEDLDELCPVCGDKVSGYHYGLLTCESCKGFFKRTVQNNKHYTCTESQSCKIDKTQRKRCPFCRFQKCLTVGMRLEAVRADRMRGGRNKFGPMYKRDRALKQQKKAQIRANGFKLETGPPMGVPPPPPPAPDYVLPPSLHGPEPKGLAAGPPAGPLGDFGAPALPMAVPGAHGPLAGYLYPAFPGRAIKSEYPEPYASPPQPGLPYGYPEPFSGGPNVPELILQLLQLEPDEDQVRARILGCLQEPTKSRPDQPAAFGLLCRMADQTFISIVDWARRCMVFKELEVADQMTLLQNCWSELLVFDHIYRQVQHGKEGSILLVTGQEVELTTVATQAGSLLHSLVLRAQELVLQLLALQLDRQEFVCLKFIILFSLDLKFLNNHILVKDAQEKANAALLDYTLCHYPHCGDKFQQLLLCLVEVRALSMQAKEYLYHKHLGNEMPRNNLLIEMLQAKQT

SMILES | inhibition [1] | inhibition [2] | inhibition [3] | inhibition [4]
CCc1ccccc1NC(=O)CSc1nnc([C@@H]2CCCN2C(=O)OC(C)(C)C)o1 | 16.4% (inactive) | 50.5% (active) | 59% (active) | -8.78% (inactive)
COc1ccc(CNC(=O)O[C@@H]2C[C@H]3C(=O)N(c4ccccc4)C(=O)[C@H]3[C@@]3(CN(S(=O)(=O)c4ccc(C)cc4)C[C@H]3C)[C@@H]2O)cc1OC | 9.47% (inactive) | 18.4% (inactive) | 13.8% (inactive) | 8.56% (inactive)
COc1ccc(Oc2ccccc2/C=N/O)cc1 | 2.42% (inactive) | 57% (active) | 58.1% (active) | 42.5% (active)
Cc1cc2oc(C(=O)NCc3ccncc3)c(C)c2cc1C | -3.56% (inactive) | 36.2% (inactive) | 39.6% (inactive) | 3.82% (inactive)
Cc1ccc(CC(=O)Nc2ccncc2)cc1 | 7.72% (inactive) | 64.3% (active) | 64.9% (active) | 40.5% (active)
CCCCNc1cc(C)nc(NCc2ccccc2)n1 | 35.5% (active) | 57.6% (active) | 68.8% (active) | 50.8% (active)
O=C(c1ccccc1)N1CCN(c2ccc([N+](=O)[O-])c(N3CCOCC3)c2)CC1 | 9.16% (inactive) | 39.5% (inactive) | 34.7% (inactive) | 3.81% (inactive)
O=C(Nc1cccc2ncccc12)c1ccc([N+](=O)[O-])o1 | 16.2% (inactive) | 69.9% (active) | 64.4% (active) | -17.5% (inactive)
COc1ccc(-n2c(/C=C(\C)O)nc(=O)c3c(C)cc(C)nc32)cc1 | 12.9% (inactive) | 51.8% (active) | 37.2% (inactive) | 16.7% (inactive)
